Rows were chosen to be rich in hits. Some 14% of all compounds tested hit in one or more screens of this group.
FBPA Giardia inh: blocks Giardia fructose-bisphosphate aldolase activity | A8B2U2 | purified Giardia FBPA | Potency, µM (top dose mostly 59.6 µM), without a hit: top-dose activity, negative = inhibition, actives largely listed as inhibitors | hit rate 0.71% among 290,000; note: potency is the fitted concentration of half-maximal effect; nearly all actives have a fitted effect of over 55% in size
Target sequence (A8B2U2 whole entry, looked up): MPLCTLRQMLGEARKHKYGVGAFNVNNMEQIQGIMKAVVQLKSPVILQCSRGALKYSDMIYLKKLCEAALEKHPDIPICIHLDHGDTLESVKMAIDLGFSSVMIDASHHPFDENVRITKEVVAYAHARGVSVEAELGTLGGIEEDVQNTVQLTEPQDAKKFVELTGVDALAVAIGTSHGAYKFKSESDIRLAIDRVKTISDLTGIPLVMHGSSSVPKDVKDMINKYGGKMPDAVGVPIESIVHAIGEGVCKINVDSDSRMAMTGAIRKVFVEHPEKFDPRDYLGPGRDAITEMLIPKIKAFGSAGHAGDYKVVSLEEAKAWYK
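Giardia FBPA (40 nM reagent) was preincubated 10 min at RT with compound (up to 57.5 uM final), then substrate plus GAPDH/TPI/NAD/arsenate coupling system with diaphorase/resazurin was added; resorufin fluorescence (525/598 nm) was read after 20 min.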
HCMV inh: human cytomegalovirus inhibition | HFF cells, HCMV-luciferase reporter, 72 h; hits give low values | activity change, negative = inhibition, % at 57.5 µM | hit rate 4.5% among 410,000; in the data active = activity change below about -60%; inconclusive = no clear call, values can overlap the other calls; inactive = above about -39%
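Compounds were evaluated in HFFs infected with an HCMV luciferase reporter virus (MOI 1 PFU/cell). Luciferase in lysates collected 72 h post infection served as the replication measure.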
Pf growth 96h: P. falciparum growth inhibition at 96 hour, primary screen for plastid delayed-death inhibitors. P. falciparum luciferase reporter growth, 96 h. Potency, µM (titrated, usually from 28.7 µM), inactives show top-dose activity change, negative = inhibition, usual class: inhibitors. AID 504834. hit rate 6.9% among 320,000; note: potency is the fitted concentration of half-maximal effect
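Cell-based qHTS: luciferase-tagged P. falciparum in erythrocytes (2% hematocrit, 0.05% parasitemia final) incubated with compounds for 96 hours, 37 C, 5% CO2; luciferase detection reagent then added and luminescence measured.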
Pf growth 48h: inhibits P. falciparum growth in the first generation, 48 h | P. falciparum luciferase growth in erythrocytes, 48 h | Potency, µM (series often up to 28.7 µM), for inactives: at the top dose activity change, negative = inhibition, actives largely listed as inhibitors | hit rate 5.9% among 310,000 | AID 504832; note: potency is the fitted concentration of half-maximal effect
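Firefly luciferase activity from engineered P. falciparum reports growth; inhibitors lower the luminescent signal. Cultures contained 2% hematocrit erythrocytes at 0.1% final parasitemia.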
Sm TGR block: blocks Schistosoma mansoni thioredoxin glutathione reductase. Q962Y6. purified TGR, DTNB reduction, TNB absorbance 405 nm. Potency, µM (series often up to 114 µM), without a hit: at the highest dose activity change, negative = inhibition, hits mostly inhibitors. hit rate 3% among 360,000. AID 485364; note: potency is the fitted concentration of half-maximal effect; nearly all actives have a fitted effect of over 60% in size
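TGR 20 nM + NADPH 100 uM (dispensed conc.), cpd preinc 15 min RT; start with NADPH (500 uM addition) then DTNB (15 mM addition). Kinetic TNB absorbance, 405 nm filter. Four-parameter Hill fit across titration.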
Active calls of the source: *; ? = inconclusive; / = no result shown; ! = not active in a repeat. Unless noted, calls come from the whole dose curve; as a rule, active = well fitted curve in the direction sought with a large enough effect; inconclusive = small, poorly fitted or top-dose-only effect, or another doubt; inactive = no such curve, though single readings can be large; an effect the other way counts as inactive or inconclusive. % is set by controls: 0 for no effect and ±100 for the full control effect.

SMILES	FBPA Giardia inh	HCMV inh	Pf growth 96h	Pf growth 48h	Sm TGR block
CC1=CC(C)(C)Nc2ccc(OC(=O)CN3C(=O)c4ccccc4C3=O)cc21	-10%	-100*	31%	15µM*	-19%
O=C1CC(N2CCN(c3ccccc3Cl)CC2)C(=O)N1c1ccc(F)cc1 (centres undefined)	-6%	-26	23%	2%	?
COc1ccc(C(=O)NNC(=O)C(Cc2ccc(O)cc2)NC(=O)c2ccccc2NC(=O)c2ccc(OC)cc2)cc1 (centres undefined)	-10%	?	61%	?	-2%
COC(=O)CC1C(=O)NCCN1C(=S)Nc1ccccc1 (centres undefined)	-3%	?	7%	4%	2%
Cc1c(O)ccc2c(CN3CCN(Cc4ccccc4)CC3)cc(=O)oc12	-6%	-62*	?	0%	5%
CC(C)(C)OC(=O)C[C@@H]1C/C=C\C[C@H](CC(=O)N(CCO)Cc2ccccc2)C(=O)NCCOC1=O	/	5	/	/	/
CCCCNC(=O)Nc1ccc2c(c1)N(C)C(=O)c1ccccc1S2	5%	1	3.3µM*	?	0%
C/C(=N\NC(=O)Cc1ccccc1)c1ccc(Br)s1	9%	75	78%	27%	0%
Cc1sc2nc(CN3CCCC3)nc(N3CCN(S(=O)(=O)c4cccc(F)c4)CC3)c2c1C	/	-38	9.3µM*	8.3µM*	-21%
CN1C(=O)C(Cc2ccsc2)C(=O)N(C)C1=O	?	-8	/	-12%	5µM*
O=C(Nc1ccccc1)C1=C[C@@H](c2ccc(C(F)(F)F)cc2)C[C@@H](OCc2ccc(CO)cc2)O1	-8%	4	?	?	6%
COc1cccc(CN2CCN(C(=O)c3ccc(-c4ccccc4)cc3)CC2)c1OC	?	-10	2.9µM*	-23%	/
CC1=C[C@H](C)[C@H](c2c(F)cccc2Cl)CC1=O	5%	/	-26%	15%	-1%
Cc1ccc(S(=O)(=O)Nc2ccc(NC(=O)c3ccc(F)cc3)cc2)cc1	3%	-12	17%	?	21%
CCOc1ccccc1N(CC(=O)Nc1ccccc1)S(=O)(=O)c1ccccc1	5%	-98*	12µM*	?	-18%
CCc1nonc1NC(=O)c1oc2ccccc2c1C	/	-23	?	9.3µM*	2%
COc1ccc(C(=O)N/C(=C\c2ccccc2)C(=O)N2CCOCC2)cc1	/	-35	3%	2%	-1%
COc1ccc(OC)c(CNC(=O)CCCc2cn(C)c3ccccc23)c1	-6%	-6	?	23%	-8%
CCOC(=O)CSC1=NC(=O)/C(=C/c2ccc(Br)cc2)S1	14%	-29	-3%	153%	3.2µM*
Cc1ccc([N+](=O)[O-])cc1S(=O)(=O)NCCc1c(C)[nH]c2c(C)cccc12	-1%	39	9.3µM*	10%	-18%
O=C(CNC(=O)c1ccc(F)cc1)N/N=C/c1cccnc1	9%	-36	10%	74%	2%
CCOC(=O)C1=CCN(S(=O)(=O)c2ccc(Br)cc2)C1c1cccc(F)c1 (centres undefined)	/	-36	/	/	/
Cn1cc([N+](=O)[O-])c(C(=O)Nc2cc(Oc3cccnc3)cc([N+](=O)[O-])c2)n1	/	-106*	18%	1%	5%
COc1ccc(OC)c(C2=NS(=O)(=O)N(C)C(C(=O)Nc3ccc(F)cc3F)=C2)c1	-3%	-33	?	?	-15%
CCc1noc(C)c1C(=O)Nc1ccc(C(F)(F)F)cc1	/	32	37%	-1%	6%
CC(C)c1ccc(NC(=O)C2CSC3(C)CCC(=O)N23)cc1 (centres undefined)	/	9	-18%	-7%	6%
COc1ccc(C)cc1S(=O)(=O)n1c([N+](=O)[O-])cnc1C	-15%	9	?	33%	0%
COCCn1cnnc1SCC(=O)Nc1cccc(S(=O)(=O)N2CCCCCC2)c1	0%	-19	?	-4%	3%
COc1cc(/C=N\NC(=O)c2ccc(-c3ccccc3)cc2)cc(OC)c1O	-4%	37	11%	9.3µM*	1%
COc1ccc(-n2nc(C(=O)NCC(=O)NCc3ccc(F)cc3)c3ccccc3c2=O)cc1	9%	-8	6.6µM*	?	9%

Compound activity from PubChem BioAssay.
